Source: PubChem BioAssay (several laboratories)
BioA inh = BioA (M. tuberculosis) enzyme inhibition. 360,000 compounds, 0.096% hits. purified M. tuberculosis BioA enzyme, plate reader. inhibition, % at 9.99 µM. AID 602481; in the data active = inhibition above about 40%
FBA Mtb inh = inhibitors of M. tuberculosis fructose-bisphosphate aldolase. P9WQA3. purified M. tuberculosis FBA, fluorescence read-out. inhibition, % at 1 µM. 360,000 compounds, 2.3% hits; in the data active = inhibition above about 27%
Target sequence (P9WQA3 whole entry, looked up): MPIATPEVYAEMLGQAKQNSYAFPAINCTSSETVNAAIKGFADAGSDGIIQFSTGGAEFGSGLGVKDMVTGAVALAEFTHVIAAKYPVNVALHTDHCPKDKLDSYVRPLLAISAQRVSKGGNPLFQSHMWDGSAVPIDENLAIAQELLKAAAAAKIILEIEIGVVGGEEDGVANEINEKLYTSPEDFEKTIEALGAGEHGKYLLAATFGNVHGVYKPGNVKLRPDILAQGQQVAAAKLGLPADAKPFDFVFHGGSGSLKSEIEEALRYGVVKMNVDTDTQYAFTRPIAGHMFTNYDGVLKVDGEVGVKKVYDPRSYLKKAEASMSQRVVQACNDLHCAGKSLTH
GDH-TPI inh = GDH-TPI coupled enzyme inhibition counter-screen; GDH-TPI coupled enzyme counterscreen, NADH absorbance; inhibition, % at 4.8 µM; 360,000 compounds, 1.2% hits; AID 588335; in the data active = inhibition above about 30%
BH1578 lux ind = quorum light induction in luxS cqsA deficient V. cholerae; 350,000 compounds, 0.16% hits; V. cholerae BH1578 lux reporter, luminescence, 6 h; AID 588436; activation, % at 18.7 µM; in the data active = activation mostly above about 9.7%, no sharp cut-off
Numbers stand for hits; n = inactive; x = no result given; + = active, no number. An excerpt weighted towards active compounds, which were near 3% of everything screened.

SMILES	BioA inh	FBA Mtb inh	GDH-TPI inh	BH1578 lux ind
CCC(=O)N(C)CCc1cc2c(c(OC)c1/C=N/NC(=O)[C@H]1C[C@@H]1c1ccccc1)OCO2	x	n	n	n
O=C(c1ccc(F)cc1)N1CCCCN2[C@H](CO)[C@@H](c3ccc(-c4ccc(F)cc4)cc3)[C@@H]2C1	n	x	x	x
CCOC(=O)/C(C#N)=C1/C=CN(c2ccc(C)cc2)C=N1	n	n	43.3	n
Cc1ccc(S(=O)(=O)N(C)C[C@@H]2Oc3ccc(NC(=O)Cc4cn(C)c5ccccc45)cc3CC(=O)N([C@@H](C)CO)C[C@H]2C)cc1	n	x	x	x
CC(C)NC(=O)Nc1cccc2c1O[C@H](CN(C)C(=O)Nc1cccc3ccccc13)[C@@H](C)CN([C@H](C)CO)C2=O	n	x	x	x
CCCNC(=O)C[C@@H]1CC[C@@H]2[C@@H](COc3ccc(NC(=O)c4ccc(C(F)(F)F)cc4)cc3C(=O)N2C)O1	n	x	x	x
COC(=O)c1sc(NC(=O)c2ccc([N+](=O)[O-])o2)c(C#N)c1C	x	n	32.5	n
CCOC(=O)Nc1ccc2c(COC(=O)CNS(=O)(=O)c3ccc(NC(C)=O)cc3)cc(=O)oc2c1	n	160	n	n
OCCCc1nc2n(n1)C(c1ccccc1Cl)C=C(c1cccs1)N2 (configuration not stated)	n	55	n	n
Cc1cc2ccccc2c(=O)[nH]1	n	n	n	n
Nc1nc(NCc2ccco2)nc(NCCO)c1[N+](=O)[O-]	n	n	31.7	n
Cc1c2c(n3c(nc4ccccc43)c1C#N)N(CCN1CCOCC1)CC2	x	+	n	n
CN(C)C(=O)C[C@H]1C[C@@H]2c3cc(NC(=O)NC4CCCCC4)ccc3O[C@@H]2[C@H](CO)O1	n	x	x	x
COc1ccc(S(=O)(=O)N(C)C[C@H]2Oc3ccc(NC(=O)C4CCCCC4)cc3C(=O)N([C@@H](C)CO)C[C@H]2C)cc1	n	x	x	x
O=C(OCC(=O)N1CCCCCC1)c1ccc[nH]c1=O	n	n	n	n
Cc1ccc(-n2nc3ccc(NC(=O)C(C)C)cc3n2)cc1	x	n	n	n
Cc1c(C)c2cc(Cl)c(O)c(CN3CCCC(C)C3)c2oc1=O (configuration not stated)	n	+	n	n
O=c1oc2c(CN3CCN(CCO)CC3)c(O)ccc2cc1-c1ccccn1	n	+	n	n
COc1ccc(/C=N/NC(=O)CCc2n[nH]c(=O)[nH]c2=O)cc1O	n	n	n	n
COc1ccc(C2CC(c3cccc(F)c3)=NN2c2ccc(S(N)(=O)=O)cc2)cc1 (configuration not stated)	n	+	n	n
C[C@H](O)C#Cc1ccc2c(c1)O[C@@H](CN(C)Cc1ccncc1)[C@H](C)CN([C@H](C)CO)S2(=O)=O	n	x	x	x
CCc1cc(C(=O)O)c(NC(=O)/C=C/c2ccc(OC)cc2)s1	n	n	74	n
O=C1OCCN1C(=O)[C@H]1[C@H](c2ccc(F)cc2)C(c2cccc(Cl)c2)=NN1c1ccccc1	n	n	n	n
Cc1ccccc1-c1c(C)oc2cc(O)ccc2c1=O	n	+	n	n
CCCC(NC(=O)COc1cc2c(c3oc(=O)cc(C)c13)CCC(C)(C)O2)C(=O)O (configuration not stated)	n	128	n	n
SMILES	BioA inh	FBA Mtb inh	GDH-TPI inh	BH1578 lux ind
COc1ccc(CC2S/C(=N/N=C/c3ccccc3O)NC2=O)cc1 (configuration not stated)	n	n	37	n
CCN(CC)CCCNc1cc(C)c(C#N)c2nc3ccccc3n12	n	116	n	n
O=C(N[C@@H]1CC[C@H](CC(=O)N2CCCCC2)O[C@@H]1CO)c1cccc(F)c1	n	x	x	x
Cc1n[nH]c(C)c1NC(=O)c1cc([N+](=O)[O-])ccc1Cl	x	142	n	n
Cc1ccc(/C=N/NC(=O)c2nnn(-c3nonc3N)c2-c2ccccc2)o1	n	n	44.0	n
CC(C)(C)C(=O)OCc1ccc(C2=CC(=O)CC(C)(C)C2=O)cc1	n	n	n	n
CC/C(=N\NC(=O)CNC(=O)/C=C/c1ccco1)c1ccccc1	n	n	n	17
CCOCCCn1c(=NC(C)=O)c(C#N)cc2c(=O)n3cccc(C)c3nc21	n	+	n	n
C=CCn1c(=NC(=O)c2cccc(N3C(=O)CCC3=O)c2)sc2cccc(OC)c21	x	n	41.6	n
O=C(NCC[C@H]1CC[C@H](NS(=O)(=O)Cc2ccccc2)[C@H](CO)O1)C1CC1	n	x	x	x
COCCn1c(=N)c(C(=O)NCCc2ccc(OC)cc2)cc2c(=O)n3cccc(C)c3nc21	x	n	n	n
O=c1c([N+](=O)[O-])c(N2CCCCC2)c2ccccc2n1-c1ccccc1	n	n	n	+
COc1ccc(/C=C/C(=O)Nc2ccccc2C(=O)N2CCCC2)cc1	x	n	36	n
